# Bioassay records from PubChem BioAssay.
# KCNQ2 pot: potentiators of rat KCNQ2 potassium channel. CHO-K1 KCNQ2, FluxOR thallium flux fluorescence; active compounds read high. 310,000 tested, 0.54% active. B-score at 10 µM. AID 2239, 2010;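 active = fluorescence ratio B-score at least 3 SD of library B-scores, with initial fluorescence B-score within 3 of them, cut at about 5.3 in these data; same plate scores as AID 2156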;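 also: B-score of peak minus minimum over baseline fluorescence ratio after K+ and Tl+ stimulus; positive B-score means potentiation of KCNQ2 with more thallium influx and brighter signal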
# Target sequence (O88943 whole entry, looked up): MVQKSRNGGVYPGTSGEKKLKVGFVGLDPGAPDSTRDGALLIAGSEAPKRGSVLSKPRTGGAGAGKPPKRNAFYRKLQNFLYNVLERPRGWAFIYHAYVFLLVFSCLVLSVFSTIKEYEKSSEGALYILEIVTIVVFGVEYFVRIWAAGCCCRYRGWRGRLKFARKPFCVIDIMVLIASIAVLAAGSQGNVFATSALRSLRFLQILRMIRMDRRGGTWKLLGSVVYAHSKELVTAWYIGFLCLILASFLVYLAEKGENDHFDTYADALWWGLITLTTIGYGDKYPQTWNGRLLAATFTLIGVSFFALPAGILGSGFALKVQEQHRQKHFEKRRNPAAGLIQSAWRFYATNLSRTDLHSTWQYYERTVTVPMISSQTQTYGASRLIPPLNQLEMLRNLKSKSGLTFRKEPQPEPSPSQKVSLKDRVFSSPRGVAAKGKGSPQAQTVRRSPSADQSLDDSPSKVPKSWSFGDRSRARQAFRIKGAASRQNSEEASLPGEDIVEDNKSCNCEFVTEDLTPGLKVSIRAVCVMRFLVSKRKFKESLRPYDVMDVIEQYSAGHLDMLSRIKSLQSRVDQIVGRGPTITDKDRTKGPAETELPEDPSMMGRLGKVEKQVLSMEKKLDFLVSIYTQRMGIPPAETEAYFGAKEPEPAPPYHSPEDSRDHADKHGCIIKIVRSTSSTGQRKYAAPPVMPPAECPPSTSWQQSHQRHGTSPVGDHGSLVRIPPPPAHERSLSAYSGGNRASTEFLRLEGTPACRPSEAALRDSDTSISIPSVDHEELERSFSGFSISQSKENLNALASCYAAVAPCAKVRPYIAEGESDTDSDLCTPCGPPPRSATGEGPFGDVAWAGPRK
# KCNQ2 inh: rat KCNQ2 potassium channel inhibitors, primary screen, cell-based, CHO-K1, FluxOR thallium flux, B-score; Potassium voltage-gated channel subfamily KQT member 2 (Rattus norvegicus), O88943; 20 min; active compounds read low; B-score at 10 µM; 310,000 tested, 1.1% active; AID 2156, 2009;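 active = fluorescence ratio B-score at most minus 3 library SDs, with starting brightness B-score within 2 library SDs, cut at about -5.5 in these data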
# Kir21 conf inh: mouse Kir2.1 channel blockers, retest, confirmation, cell-based, FluxOR thallium flux, duplicate; Tl flux remaining, % of negative control (active compounds read low), % at 10 µM; AID 2032, 2009; Kir2.1-expressing cells, FluxOR thallium flux fluorescence; active compounds read low; 2,300 tested, 41% active; shares compounds with KCNQ2 pot;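 active = Primary-screen hit whose thallium flux fell at least 3 control SD below untreated wells in both duplicates, with normal baseline fluorescence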;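 also: 0% = blank wells without stimulus and 100% = stimulated no-compound controls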
# HEK293 ctr: parental HEK293 activity in Kir2.1 inhibitor counter-screen | shares compounds with KCNQ2 pot | parental HEK293 cells, FluxOR thallium flux fluorescence; 0% = unstimulated blank wells | FluxOR signal as % of negative control (100 = no effect), % at 10 µM | 2,300 tested, 19% active;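 active = dye signal at least 3 control SD above or below untreated wells in both duplicates, raw fluorescence within 3, either direction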;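 also: percent is based on the flux ratio of peak minus minimum fluorescence over baseline F0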
# CHO-K1 ctr: nonspecific thallium flux increase in parental CHO-K1, confirmation, counter-screen for KCNQ2 potentiator project, cell-based, FluxOR thallium flux, duplicate. 1,200 tested, 43% active. shares compounds with KCNQ2 pot. parental CHO-K1 cells, FluxOR thallium flux fluorescence; zero = vehicle mean+3SD, 100% = vehicle-minus-blank window. activity increase over 3SD of controls, % at 10 µM;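 active = signal rise of at least 3 SD above the untreated control mean, in both duplicate wells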;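 also: counter screen of KCNQ2 potentiator hits so any rise reflects channel-independent effects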
# KCNQ1 sel pot: human KCNQ1 channel potentiation off-target, confirmation, selectivity assay for KCNQ2 potentiator project, cell-based, CHO, FluxOR thallium flux; activation over 3SD threshold, % at 10 µM; 1,200 tested, 28% active; CHO KCNQ1 stable, FluxOR thallium flux fluorescence; beyond 3SD, as % of vehicle-control signal; shares compounds with KCNQ2 pot;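 active = fluorescence ratio rise of at least 3 SD of vehicle wells above their mean, in both replicate wells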;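 also: 0% = vehicle mean plus 3 SD and 100% = vehicle minus unstimulated blank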
# KCNQ2 pot confirm: rat KCNQ2 channel potentiators, confirmation, cell-based, CHO, FluxOR thallium flux, duplicate | shares compounds with KCNQ2 pot | CHO-KCNQ2 cells, FluxOR thallium flux fluorescence | potentiation, less the hit threshold, % at 10 µM | 1,200 tested, 68% active | AID 2287, 2010;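 active = fluorescence ratio rising 3 SD or more over the vehicle control mean in both replicates, plus primary screen hit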;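 also: peak minus minimum thallium fluorescence divided by baseline after K/Tl stimulus; 0% = vehicle mean plus 3 SD and 100% = vehicle minus unstimulated blank difference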
# Kir21 spec: mouse Kir2.1 channel activation off-target, confirmation, selectivity assay for KCNQ2 potentiator project, cell-based, HEK293, FluxOR thallium flux; AID 2345, 2010; 1,200 tested, 2% active; activity over 3SD threshold, % at 10 µM; HEK293 Kir2.1, FluxOR thallium flux fluorescence; shares compounds with KCNQ2 pot;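 active = fluorescence ratio rise of at least 3 SD above the vehicle-control mean, seen in both replicates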;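 also: 0% = vehicle mean plus 3 SD and 100% = vehicle minus no-stimulus blank window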
# KCNQ2 W236L MoA: potentiators of retigabine-insensitive KCNQ2 W236L, mechanism study for KCNQ2 potentiator project, cell-based, rat KCNQ2 W236L, CHO, automated patch clamp; 940 tested, 10% active; shares compounds with KCNQ2 pot; automated patch clamp current; current increase over 3SD of negative controls (%), active compounds read high, % at 25 µM;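 active = current increase at least 3 SD of the untreated controls above them in both duplicate recordings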
# Active calls of the source: *; i = inactive; · = no result shown. Most compounds without a hit are left out; they make up all but 1.6% or so of the library.
SMILES,KCNQ2 pot,KCNQ2 inh,Kir21 conf inh,HEK293 ctr,others
Fc1cccc(-n2cc(-c3ccccc3)c3c(=S)nc[nH]c32)c1,2.83,i,·,·,
c1ccc(-c2nc3c(ccc4ccccc43)[nH]2)nc1,8.38*,i,i,i,CHO-K1 ctr=30.8*;KCNQ1 sel pot=6.1*;KCNQ2 pot confirm=46.8*;Kir21 spec=-27.4;KCNQ2 W236L MoA=i
Cc1ccc(N(CC(O)CN2C(=O)NC(C)(C)C2=O)S(=O)(=O)c2ccc([N+](=O)[O-])cc2)cc1 (configuration not stated),0.05,i,·,·,
CC(C)(C)c1ccc(OCCC(=O)OCC(=O)Nc2ccc(N3CCOCC3)cc2)cc1,5.55*,i,i,i,CHO-K1 ctr=14.7*;KCNQ1 sel pot=-11.4;KCNQ2 pot confirm=-11.7;Kir21 spec=-37.5;KCNQ2 W236L MoA=i
CCN(c1cccc(C)c1)S(=O)(=O)c1cc2c3c(c1)CCC(=O)N3CCC2,·,i,i,i,
CCc1cc2c(CN3CCN(Cc4ccccc4)CC3)cc(=O)oc2cc1O,0.07,i,74.0%*,i,
Cc1cc(C)c2oc(C(=O)Nc3ccc(S(=O)(=O)N4CCCC(C)C4)cc3)cc(=O)c2c1 (configuration not stated),0.22,i,·,·,
COCCN(C(=S)Nc1c(C)cc(C)cc1C)C(C)c1cccs1 (configuration not stated),·,i,·,·,
COc1ccc(NCc2ccc(OC)c(Cn3ccnc3)c2)c(OC)c1,·,i,·,·,
COc1ccc(NC(=O)c2ccc(C)cc2)cc1,·,i,·,·,
O=C1CCC(C(=O)N2CCN(c3cnccn3)CC2)CN1CCc1ccc(Cl)cc1 (configuration not stated),·,i,·,·,
NC(=O)C1=C[C@H](c2ccc(Br)cc2)C[C@H](OCc2ccc(CO)cc2)O1,0.05,i,45.0%*,i,
C=CCNCCOc1c(C)cc(C)cc1Cl,1.72,i,·,·,
COc1ccc(Cl)cc1NC(=O)c1[nH]c(C)c(C(C)=O)c1C,1.2,i,·,·,
CCCCCCCCCCCC1=C(O)C(=O)C=C(O)C1=O,0.01,i,·,·,
COc1cccc(-n2c(CN3CCN(c4ccc(C)cc4)C(C)C3)nc3ccc([N+](=O)[O-])cc3c2=O)c1 (configuration not stated),·,i,·,·,
O=C(COC(=O)Cc1c(F)cccc1Cl)Nc1nnc(-c2ccccc2)o1,4.32,i,·,·,
COc1ccc(CNC(=O)CN(C)S(=O)(=O)c2ccc(Cl)cc2)cc1,·,i,·,·,
Fc1cccc(/C=N/Nc2ccc3ccccc3n2)c1,12.5*,i,i,i,CHO-K1 ctr=-13.9;KCNQ1 sel pot=-20.9;KCNQ2 pot confirm=-19.8;Kir21 spec=-29.5
Cc1cc(C)c(NC(=O)Nc2ccccc2C)c(Cl)c1,0.11,i,·,·,
CC(=O)N1CC(C)Sc2ccc(S(=O)(=O)NCc3ccccc3Cl)cc21 (configuration not stated),·,i,75.0%*,i,
Cc1occc1C(=O)NNC(=S)NC(=O)COc1ccc(Cl)cc1Cl,9.53*,i,i,149.0%*,CHO-K1 ctr=-18.2;KCNQ1 sel pot=93.4*;KCNQ2 pot confirm=6.5*;Kir21 spec=-24.8;KCNQ2 W236L MoA=i
O=C(CSc1ccccc1C(=O)O)c1ccc(Cl)cc1,1.01,i,·,·,
O=C1CN(C(=O)CCCc2c[nH]c3ccccc23)c2ccccc2N1,·,i,50.5%*,i,
O=C(NC1CCN(C(=O)c2cccc([N+](=O)[O-])c2)CC1)c1ccccc1,0.49,i,·,·,
SMILES,KCNQ2 pot,KCNQ2 inh,Kir21 conf inh,HEK293 ctr,others
c1ccc(CSc2nnc(-c3ccco3)n2Cc2ccco2)cc1,·,i,·,·,
CCCCNC(=O)N(O)C1N(CCCC)C(=O)N(CC(=O)OC)C1(C)C (configuration not stated),0.07,i,·,·,
CC(C)CC(=O)Nc1ccc(N2CCOCC2)cc1,·,i,·,·,
COc1cccc(OCCOc2ccc(/C=C3/SC(=S)NC3=O)cc2)c1,7.41*,i,i,i,CHO-K1 ctr=-1.4;KCNQ1 sel pot=-12.3;KCNQ2 pot confirm=-5.5;Kir21 spec=-13.9
CCCCN1C(=O)CCC(C(=O)O)C1c1ccc([N+](=O)[O-])cc1 (configuration not stated),·,i,·,·,
OC(CNCC1(N2CCCCC2)CCCCC1)COc1ccc(Cl)cc1Cl (configuration not stated),2.54,i,50.0%*,75.0%*,
S=C1NC[C@H](c2ccccc2)N1CC1CCCCC1,1.29,i,·,·,
CCSc1nc2c(sc3ccccc32)c(=O)n1C(C)C,6.03*,i,i,243.5%*,CHO-K1 ctr=29.2*;KCNQ1 sel pot=1.2*;KCNQ2 pot confirm=24.9*;Kir21 spec=-33.6;KCNQ2 W236L MoA=i
O=C(C[n+]1ccccc1)N/N=C/c1ccco1,0.64,i,·,·,
O=C(Cn1nc(-c2cccc([N+](=O)[O-])c2)c2ccccc2c1=O)Nc1cccnc1,0.19,i,·,·,
CCc1nnc(NC(=O)CSc2nnc(-c3cccnc3)n2C)s1,1.82,i,·,·,
Cc1cc(Cl)c(OCCCNC2CCCC2)c(Br)c1,2.86,i,·,·,
O=C(N/N=C/c1cccc(Oc2ccccc2)c1)c1cccc(Br)c1,·,i,·,·,
O=C(OCc1ccccn1)c1ccc(COc2ccc3ccccc3c2)o1,5.41*,i,i,i,CHO-K1 ctr=-13.9;KCNQ1 sel pot=-7.5;KCNQ2 pot confirm=-19.2;Kir21 spec=-21.9
CCC1Oc2ccccc2N(CC(=O)NCC2CCCO2)C1=O (configuration not stated),·,i,·,·,
Cc1cnc(NC(=O)c2cccs2)s1,0.05,i,·,·,
Cc1cc(C)c(C)c(S(=O)(=O)NCC(=O)Nc2ccccc2F)c1C,·,i,66.0%*,i,
